# Test results reported in PubChem BioAssay (NCI).
# Several values for one entry are separate records, joined by “and”; a condition that tells them apart may be missing. Identical values can stand only once. About 79,000 compounds went through this panel and 15% of them were active in at least one assay; those are over-represented in the sample as a whole. Values without a mark were called inactive. Activity calls are given as the source filed them. Cut-off read from the data, not from the text of the source: active = growth inhibition above about 70%; inactive = the rest.
# Experiment: NCI Yeast Anticancer Drug Screen. Data for the bub3 strain (AID 167)
# Details: S. cerevisiae bub3 mutant strain, at 50.0 µM, active compounds read high
# Outline: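 Readout: yeast growth inhibition, expressed relative to vehicle-only wells. The test organism is a mutant strain from a panel with lesions in DNA repair or checkpoint genes.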
row,Compound,growth inhibition
1,O=C(O)C1(O)C[C@@H](O)C(O)[C@H](O)C1 (stereo partly drawn),-4.65% and -2.35%
2,C1CCC(N2CN(C3CCCCC3)C2)CC1,-8.85% and -19.4%
3,O=P(O)(O)Oc1ccccc1,-0.05% and -3.3%
4,CCOc1ccc(C=O)cc1OC,-26.9% and -0.4%
5,OC1C2COC(O2)C(O)C1O (stereo not drawn),-1.5% and 5.9%
6,Cn1c(=O)c2[nH]cnc2n(C)c1=O,-3.95% and -2.2%
7,CC1C(=O)c2cc3c(cc2CCN(C)Cc2c1ccc1c2OCO1)OCO3 (stereo not drawn),-29.9% and -12.9%
8,O=CC(O)C(O)C(OC1OC(CO)C(O)C(O)C1O)C(O)CO (stereo not drawn) (tested in a mixture with another compound),98.2% (active) and 80.7% (active)
9,CC(C)(O)C(I)C[n+]1ccccc1 (stereo not drawn),39.9% and 0.85%
10,CC1(C)OC2OC(C(COS(C)(=O)=O)OS(C)(=O)=O)C(OS(C)(=O)=O)C2O1 (stereo not drawn),5.9% and 1.45%
11,Cc1ccc(S(=O)(=O)N(C)c2ccccc2)cc1,11.8% and 16.3%
12,CC1CC(C)(C)C2=NCCN21 (stereo not drawn),-7.3% and 14.2%
13,O=C1C2C3C=CC(C3)C2C(=O)N1O (stereo not drawn),25.1% and 3.05%
